# Source: the supplement of paper PMC3898565
# ± gives the uncertainty stated by the source.
# Test system: U87
# Test: cell viability relative to vehicle control; higher = less growth inhibition (less active)
# Conditions: 10 µM; 72 h
# 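Note: viable cell number estimated from Alamar Blue fluorescence read at 560/90, part of a single-dose primary screen of an FDA-approved drug library.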
row,Structure (SMILES),cell viability [%]
1,CCCN1CCCC[C@H]1C(=O)Nc1c(C)cccc1C,107 ± 1.1
2,CCS(=O)(=O)CCn1c([N+](=O)[O-])cnc1C,101 ± 1.7
3,COc1ccc(-c2cc(=O)c3c(OC)c(OC)c(OC)c(OC)c3o2)cc1OC [Nobiletin],104.9 ± 0.98
